From PubChem BioAssay (EPA / NIEHS)
Inconclusive results are not listed. Calls of active or inactive are those of the source. The calls were made as follows, unless noted: active = hit-call score of the fitted dose curve at least 0.9, where 1 is the maximum; inactive = score below 0.9.

Columns and labels:
[1] = target: Glucocorticoid receptor (Homo sapiens) (UniProt P04150); assay: ATG_GR_TRANS: Attagene TRANS-FACTORIAL HepG2 Assay for human Glucocorticoid Receptor (GR) (AID 2282978; active = hit-call score of the fitted dose curve at least 0.9, where 1 is the maximum;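 also: activators score as hits since higher reporter transcript over DMSO is fitted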); details: HepG2 Attagene TRANS GR reporter, mRNA transcription
Sequence of Glucocorticoid receptor (Homo sapiens) (P04150 whole entry, looked up, the tested form may be a part): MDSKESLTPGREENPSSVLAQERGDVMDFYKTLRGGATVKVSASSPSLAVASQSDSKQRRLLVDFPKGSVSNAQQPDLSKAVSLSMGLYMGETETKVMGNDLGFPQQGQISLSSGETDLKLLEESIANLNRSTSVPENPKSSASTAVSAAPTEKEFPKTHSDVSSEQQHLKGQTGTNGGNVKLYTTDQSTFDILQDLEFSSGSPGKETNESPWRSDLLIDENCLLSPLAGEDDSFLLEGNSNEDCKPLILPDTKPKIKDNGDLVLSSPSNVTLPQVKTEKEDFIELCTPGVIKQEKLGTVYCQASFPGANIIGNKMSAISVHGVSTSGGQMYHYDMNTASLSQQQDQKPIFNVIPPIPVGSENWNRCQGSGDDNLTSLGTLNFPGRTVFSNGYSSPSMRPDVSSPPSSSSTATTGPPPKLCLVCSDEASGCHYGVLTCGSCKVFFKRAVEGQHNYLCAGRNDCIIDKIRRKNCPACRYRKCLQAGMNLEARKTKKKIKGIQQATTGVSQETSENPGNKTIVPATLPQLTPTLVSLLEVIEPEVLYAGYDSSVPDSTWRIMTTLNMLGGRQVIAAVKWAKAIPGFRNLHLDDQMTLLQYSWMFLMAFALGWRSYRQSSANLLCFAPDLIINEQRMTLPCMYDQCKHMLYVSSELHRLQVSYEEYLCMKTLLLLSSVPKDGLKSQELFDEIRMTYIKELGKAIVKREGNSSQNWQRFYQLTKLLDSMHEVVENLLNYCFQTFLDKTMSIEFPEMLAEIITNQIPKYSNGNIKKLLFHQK
Method in brief: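 Measurement of GAL4-UAS-driven reporter mRNA in human HepG2 liver cells 24 h post-dosing, using RT-PCR with fluorescent labelling and capillary electrophoresis; the transfected constructs report exogenous NR-GAL4 chimera activity, fitted upward against DMSO.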

[2] = target: Oxysterols receptor LXR-beta (Homo sapiens) (UniProt P55055); assay: ATG_LXRb_TRANS: Attagene TRANS-FACTORIAL HepG2 Assay for human Liver X Receptor beta (LXRb) (AID 2282981; active = hit-call score of the fitted dose curve at least 0.9, where 1 is the maximum); details: HepG2 Attagene TRANS GAL4-LXRb reporter, mRNA
Sequence of Oxysterols receptor LXR-beta (Homo sapiens) (P55055 whole entry, looked up, the tested form may be a part): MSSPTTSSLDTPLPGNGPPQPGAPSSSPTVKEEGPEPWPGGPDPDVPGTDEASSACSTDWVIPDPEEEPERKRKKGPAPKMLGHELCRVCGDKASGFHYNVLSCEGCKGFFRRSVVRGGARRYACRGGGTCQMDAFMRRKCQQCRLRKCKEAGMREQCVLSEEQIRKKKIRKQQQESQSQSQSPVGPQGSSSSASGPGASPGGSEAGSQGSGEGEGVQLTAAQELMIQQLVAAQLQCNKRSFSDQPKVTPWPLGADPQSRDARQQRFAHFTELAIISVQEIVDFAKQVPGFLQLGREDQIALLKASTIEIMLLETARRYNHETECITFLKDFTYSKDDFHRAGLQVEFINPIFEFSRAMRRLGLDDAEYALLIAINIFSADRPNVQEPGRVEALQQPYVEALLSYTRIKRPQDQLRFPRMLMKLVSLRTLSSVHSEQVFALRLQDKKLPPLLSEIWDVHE
Method in brief: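 HepG2 cells transiently transfected with multiple reporter transcription units carrying chimeric NR-Gal4 proteins acting on GAL4-UAS reporters; compound exposure 24 h. Reporter mRNA quantified by RT-PCR, 6-FAM labelling, HpaI digestion and capillary electrophoresis; gain of signal versus DMSO.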

[3] = target: Hepatocyte nuclear factor 4-alpha (Homo sapiens) (UniProt P41235); assay: ATG_HNF4a_TRANS: Attagene TRANS-FACTORIAL HepG2 Assay for human Hepatocyte Nuclear Factor 4 alpha (HNF4a) (AID 2282982; active = hit-call score of the fitted dose curve at least 0.9, where 1 is the maximum); details: HepG2 HNF4a transactivation reporter, mRNA readout
Sequence of Hepatocyte nuclear factor 4-alpha (Homo sapiens) (P41235 whole entry, looked up, the tested form may be a part): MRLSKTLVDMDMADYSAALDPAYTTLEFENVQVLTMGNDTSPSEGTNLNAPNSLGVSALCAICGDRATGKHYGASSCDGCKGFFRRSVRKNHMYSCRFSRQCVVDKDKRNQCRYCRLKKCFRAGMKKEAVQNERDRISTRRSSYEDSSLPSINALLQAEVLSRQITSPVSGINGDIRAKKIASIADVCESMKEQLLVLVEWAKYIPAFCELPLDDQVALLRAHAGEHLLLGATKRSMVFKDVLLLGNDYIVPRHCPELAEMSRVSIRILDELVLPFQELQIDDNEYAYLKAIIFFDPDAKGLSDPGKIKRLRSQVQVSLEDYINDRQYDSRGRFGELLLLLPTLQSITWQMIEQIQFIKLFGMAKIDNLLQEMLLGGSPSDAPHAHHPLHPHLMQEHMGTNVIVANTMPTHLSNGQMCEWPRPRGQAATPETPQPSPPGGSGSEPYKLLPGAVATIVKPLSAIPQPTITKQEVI
Method in brief: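 HepG2 cells transiently transfected with multiplexed GAL4-UAS reporter units responsive to chimeric NR-GAL4 proteins; compound exposure 24 h. Reporter mRNA quantified by RT-PCR, 6-FAM labelling, HpaI digestion and capillary electrophoresis; gain of signal versus DMSO baseline.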

[4] = ATG_M_06_TRANS: Attagene TRANS-FACTORIAL HepG2 Assay for M06 Transcription Factor (Internal Marker) (AID 2282983; active = hit-call score of the fitted dose curve at least 0.9, where 1 is the maximum); details: HepG2 Attagene TRANS M06 internal marker reporter
Method in brief: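 After a 24 h chemical treatment of transfected HepG2, RNA underwent DNase I treatment, reverse transcription and reporter-specific PCR; labelled, HpaI-digested products were sized by capillary electrophoresis. Signal increase relative to DMSO defined activity.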

[5] = ATG_M_32_TRANS: Attagene TRANS-FACTORIAL HepG2 Assay for M32 Transcription Factor (Internal Marker) (AID 2282984; active = hit-call score of the fitted dose curve at least 0.9, where 1 is the maximum;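 also: transcript level of a background control reporter unit measured by RT-PCR and capillary electrophoresis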); details: HepG2 Attagene TRANS M32 internal marker reporter
Method in brief: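 HepG2 cells transiently transfected with multiple GAL4-UAS reporter transcription units, dosed for 24 hours; reporter mRNA quantified by RT-PCR, 6-FAM primer extension, HpaI digestion and capillary electrophoresis. Gain-of-signal fitted versus DMSO baseline; internal background-control marker.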

[6] = target: Transcriptional activator Myb (Homo sapiens) (UniProt P10242); assay: ATG_Myb_CIS: Attagene CIS-FACTORIAL HepG2 Assay for human Myeloblastosis (Myb) Proto-Oncogene Transcription Factor (AID 2282986); details: HepG2 Attagene CIS-FACTORIAL Myb reporter transcription; actives raise or lower the signal
Sequence of Transcriptional activator Myb (Homo sapiens) (P10242 whole entry, looked up): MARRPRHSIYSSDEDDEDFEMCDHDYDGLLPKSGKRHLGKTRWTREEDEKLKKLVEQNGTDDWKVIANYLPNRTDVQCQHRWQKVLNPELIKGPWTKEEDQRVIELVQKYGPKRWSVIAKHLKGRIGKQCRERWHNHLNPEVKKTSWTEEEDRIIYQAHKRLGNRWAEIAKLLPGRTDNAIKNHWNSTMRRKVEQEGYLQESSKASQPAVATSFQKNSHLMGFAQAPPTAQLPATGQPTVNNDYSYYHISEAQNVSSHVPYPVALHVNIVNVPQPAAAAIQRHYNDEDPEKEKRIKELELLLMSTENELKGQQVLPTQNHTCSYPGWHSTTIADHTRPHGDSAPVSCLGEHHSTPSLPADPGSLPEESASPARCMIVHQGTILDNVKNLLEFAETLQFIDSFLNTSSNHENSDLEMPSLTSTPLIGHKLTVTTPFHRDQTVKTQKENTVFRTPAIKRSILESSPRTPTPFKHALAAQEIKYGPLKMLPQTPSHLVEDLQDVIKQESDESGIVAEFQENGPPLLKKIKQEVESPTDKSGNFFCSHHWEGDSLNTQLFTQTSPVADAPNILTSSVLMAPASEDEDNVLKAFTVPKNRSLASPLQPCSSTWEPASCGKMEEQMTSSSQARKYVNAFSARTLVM
Method in brief: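 Fluorescence signals from capillary electrophoresis of RT-PCR-amplified reporter cDNA give the read-out. Cells: HepG2 transfected with multiple cis-regulated reporter units. Exposure lasts 24 hours; DMSO defines baseline for gain or loss of signal.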

[7] = target: Nuclear respiratory factor 1 (Homo sapiens) (UniProt Q16656); assay: ATG_NRF1_CIS: Attagene CIS-FACTORIAL HepG2 Assay for human Nuclear Respiratory Factor 1 (NRF1) Orphan Gene (AID 2282987); details: HepG2 NRF1 cis-element reporter, Attagene multiplex; actives raise or lower the signal
Sequence of Nuclear respiratory factor 1 (Homo sapiens) (Q16656 whole entry, looked up): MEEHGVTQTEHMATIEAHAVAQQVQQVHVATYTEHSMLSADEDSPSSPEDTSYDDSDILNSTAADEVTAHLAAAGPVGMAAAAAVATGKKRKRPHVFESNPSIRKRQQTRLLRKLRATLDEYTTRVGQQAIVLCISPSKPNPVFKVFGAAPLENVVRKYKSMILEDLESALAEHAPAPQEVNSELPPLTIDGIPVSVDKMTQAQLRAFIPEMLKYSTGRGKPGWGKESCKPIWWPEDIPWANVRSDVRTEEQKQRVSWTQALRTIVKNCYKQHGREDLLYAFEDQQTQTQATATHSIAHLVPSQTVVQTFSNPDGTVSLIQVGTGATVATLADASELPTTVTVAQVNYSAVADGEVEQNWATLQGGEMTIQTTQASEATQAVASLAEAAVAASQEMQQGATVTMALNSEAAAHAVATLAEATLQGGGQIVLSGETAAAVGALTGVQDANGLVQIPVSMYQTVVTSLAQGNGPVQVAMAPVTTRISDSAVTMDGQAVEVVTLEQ
Method in brief: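 Transcriptional reporter readout, one component of a 52-endpoint multiplexed HepG2 panel. Exposure 24 h; mRNA detected via RT-PCR and fluorescent capillary electrophoresis; fitting in both directions against DMSO.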

[8] = ATG_NFI_CIS: Attagene CIS-FACTORIAL HepG2 Assay for human Nuclear Factor I (NFI) (AID 2282989); details: HepG2 cis-regulatory reporter, NFI response element transcription; actives raise or lower the signal
Method in brief: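 Multiplexed cis-reporter system in human HepG2 cells reports native TF activity as reporter mRNA induction 24 h post-dose. Fragments labelled with 6-FAM, HpaI-digested and resolved by capillary electrophoresis; activity fitted both directions versus DMSO.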

[9] = target: Myc proto-oncogene protein (Homo sapiens) (UniProt P01106); assay: ATG_Myc_CIS: Attagene CIS-FACTORIAL HepG2 Assay for human Myelocytomatosis (Myc) Proto-Oncogene Transcription Factor (AID 2282990); details: HepG2, Attagene cis-reporter transcription factor activity; actives raise or lower the signal
Sequence of Myc proto-oncogene protein (Homo sapiens) (P01106 whole entry, looked up): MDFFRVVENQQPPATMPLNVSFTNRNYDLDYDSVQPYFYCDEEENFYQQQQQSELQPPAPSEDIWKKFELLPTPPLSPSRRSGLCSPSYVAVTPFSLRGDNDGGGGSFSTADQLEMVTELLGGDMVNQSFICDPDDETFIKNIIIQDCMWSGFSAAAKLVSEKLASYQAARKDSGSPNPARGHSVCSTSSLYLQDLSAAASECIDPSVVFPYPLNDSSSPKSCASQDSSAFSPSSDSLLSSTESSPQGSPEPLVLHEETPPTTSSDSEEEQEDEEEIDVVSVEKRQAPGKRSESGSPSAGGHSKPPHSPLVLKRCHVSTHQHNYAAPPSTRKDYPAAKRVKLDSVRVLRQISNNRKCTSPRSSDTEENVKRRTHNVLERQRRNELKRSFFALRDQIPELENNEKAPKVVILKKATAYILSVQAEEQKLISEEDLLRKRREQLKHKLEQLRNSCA
Method in brief: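 DMSO-normalised, bidirectionally fitted reporter mRNA signal. HepG2 cells transfected with cis reporter constructs, treated 24 h; transcripts detected by RT-PCR, 6-FAM primer extension and CE.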

[10] = ATG_NRF2_ARE_CIS: Attagene CIS-FACTORIAL HepG2 Assay for human Nuclear Factor Erythroid 2 Related Factor 2 (NFR2) response to Antioxidant Response Elements (ARE) (AID 2282992); details: HepG2 Attagene ARE/NRF2 reporter, transcription factor activity; actives raise or lower the signal;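 as to AC50: reporter mRNA level measured by RT-PCR and capillary electrophoresis fluorescence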
Method in brief: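 HepG2 cells transiently transfected with multiplexed cis-regulated reporter transcription units measure endogenous transcription factor activity. Reporter mRNA at 24 h is quantified by RT-PCR, fluorescent labelling and capillary electrophoresis, with bidirectional fitting relative to DMSO.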

[11] = ATG_Oct_MLP_CIS: Attagene CIS-FACTORIAL HepG2 Assay for human Octamer-Binding Transcription Factor (Oct) (AID 2282993); details: HepG2 Attagene cis-factorial Oct reporter, mRNA; actives raise or lower the signal
Method in brief: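 After 24 h compound exposure, transfected HepG2 cells were lysed for total RNA; reporter-specific cDNA was PCR-amplified, fluorescently labelled and sized by capillary electrophoresis. Bidirectional curve fitting used DMSO as baseline.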

[12] = target: Cellular tumor antigen p53 (Homo sapiens) (UniProt P04637); assay: ATG_p53_CIS: Attagene CIS-FACTORIAL HepG2 Assay for human p53 Transcription Factor (AID 2282994); details: HepG2 p53 cis-element reporter, Attagene mRNA; actives raise or lower the signal
Sequence of Cellular tumor antigen p53 (Homo sapiens) (P04637 whole entry, looked up): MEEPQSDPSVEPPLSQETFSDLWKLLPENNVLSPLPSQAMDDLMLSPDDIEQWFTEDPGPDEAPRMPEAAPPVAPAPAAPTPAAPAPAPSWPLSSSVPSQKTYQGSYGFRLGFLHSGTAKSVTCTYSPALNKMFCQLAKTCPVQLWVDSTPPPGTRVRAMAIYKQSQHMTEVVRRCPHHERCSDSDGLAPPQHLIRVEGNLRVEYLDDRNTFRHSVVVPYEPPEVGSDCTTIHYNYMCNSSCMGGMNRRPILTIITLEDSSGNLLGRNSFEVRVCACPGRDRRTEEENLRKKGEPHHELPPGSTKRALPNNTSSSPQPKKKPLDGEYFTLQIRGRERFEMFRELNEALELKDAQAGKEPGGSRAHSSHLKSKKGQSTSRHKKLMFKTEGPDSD
Method in brief: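 HepG2 cells transiently transfected with multiplexed cis-regulated reporter transcription units read endogenous TF activity. After 24 h compound exposure, reporter mRNA was quantified by RT-PCR, fluorescent labelling, HpaI digestion and capillary electrophoresis; bidirectional fits versus DMSO baseline.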

[13] = ATG_NF_kB_CIS: Attagene CIS-FACTORIAL HepG2 Assay for human Nuclear Factor Kappa B (NF-kB) (AID 2282991); details: HepG2 Attagene cis-factorial NF-kB reporter mRNA; actives raise or lower the signal
Method in brief: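 HepG2, transient multi-reporter transfection, cis promoter elements (endogenous TFs). 24 h exposure. Total RNA → RT → PCR → 6-FAM label → HpaI → CE. Gain/loss vs DMSO.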

[14] = target: Oxysterols receptor LXR-alpha (Homo sapiens) (UniProt Q13133); assay: ATG_LXRa_TRANS: Attagene TRANS-FACTORIAL HepG2 Assay for human Liver X Receptor alpha (LXRa) (AID 2282980; active = hit-call score of the fitted dose curve at least 0.9, where 1 is the maximum); details: HepG2 Attagene TRANS reporter, LXRa transactivation
Sequence of Oxysterols receptor LXR-alpha (Homo sapiens) (Q13133 whole entry, looked up, the tested form may be a part): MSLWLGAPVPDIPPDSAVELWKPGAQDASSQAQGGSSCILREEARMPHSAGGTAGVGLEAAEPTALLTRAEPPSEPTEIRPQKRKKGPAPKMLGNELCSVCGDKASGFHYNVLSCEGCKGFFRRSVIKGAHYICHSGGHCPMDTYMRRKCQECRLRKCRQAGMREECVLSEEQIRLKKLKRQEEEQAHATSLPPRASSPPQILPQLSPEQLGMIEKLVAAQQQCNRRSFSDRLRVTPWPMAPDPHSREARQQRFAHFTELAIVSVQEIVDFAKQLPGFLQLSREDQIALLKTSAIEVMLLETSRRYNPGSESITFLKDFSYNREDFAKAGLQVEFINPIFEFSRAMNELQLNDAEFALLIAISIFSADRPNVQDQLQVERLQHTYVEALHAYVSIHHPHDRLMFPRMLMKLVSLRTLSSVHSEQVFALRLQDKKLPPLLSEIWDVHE
Method in brief: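 Read-out: reporter transcript levels by RT-PCR plus capillary electrophoresis, fluorescence intensity. Transiently transfected HepG2, exogenous NR-GAL4 chimera, GAL4-UAS reporters; 24 h compound exposure. Activity = increase over DMSO negative control.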

[15] = BSK_3C_TissueFactor: BioMAP Diversity Plus: 3C Assay for Tissue Factor Biomarker Activity (AID 2282997); details: BioMAP 3C HUVEC, tissue factor biomarker readout; actives raise or lower the signal
Method in brief: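 Human vascular primary cells (umbilical vein endothelium) received test chemical; Tissue Factor was determined by ELISA at 24 h, and both gain and loss of signal versus DMSO were fitted.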

[16] = BSK_3C_uPAR: BioMAP Diversity Plus: 3C Assay for Urokinase-type plasminogen activator receptor (uPAR) Biomarker Activity (AID 2282998); details: BioMAP 3C HUVEC, uPAR biomarker ELISA; actives raise or lower the signal
Method in brief: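 Values derive from bidirectional curve fitting relative to DMSO, which served as baseline of activity. uPAR was measured by ELISA in human umbilical vein endothelial primary cultures 24 h after compound addition.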

[17] = BSK_3C_VCAM1: BioMAP Diversity Plus: 3C Assay for Vascular cell adhesion molecule 1 (VCAM1) Biomarker Activity (AID 2282999); details: BioMAP 3C HUVEC, VCAM1 ELISA, cytokine-stimulated; actives raise or lower the signal
Method in brief: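 Human umbilical vein endothelial cells were dosed with compound for 24 h, after which cell-surface VCAM-1 was quantified by ELISA. Bidirectional curve fitting used DMSO as negative control and activity baseline.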

[18] = BSK_4H_Eotaxin3: BioMAP Diversity Plus: 4H Assay for Eotaxin 3 Biomarker Activity (AID 2283000); details: primary human endothelial cells (HUVEC); actives raise or lower the signal
Method in brief: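 Readout is Eotaxin-3 (CCL26) level by ELISA in primary human umbilical vein endothelial cells harvested 24 h after chemical exposure; activity fitted in both directions against DMSO control.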

Measured: AC50

Cc1cccc(C)c1[N+](=O)[O-]
not listed: [12] | [13] | [14] | [15] | [16] | [17] | [18]
inactive: all other assays above

Nc1cccc(S(=O)(=O)c2cccc(N)c2)c1
not listed: [5] | [13] | [14] | [15] | [16] | [17] | [18]
inactive: all other assays above

COCCOCCOCCOCCOCCO
not listed: [5] | [14] | [15] | [16] | [17] | [18]
inactive: all other assays above

CC(=O)O[C@H](CC(=O)[O-])C[N+](C)(C)C
inactive: [1] | [14] | [6] | [7] | [8] | [9] | [13] | [10] | [11] | [12]

CC1COc2ccccc2N1C(=O)C(Cl)Cl (stereo unspecified)
active: [10] 6.61 µM | [11] 30.6 µM | [16] 5.99 µM | [17] 11.3 µM | [18] 7.09 µM
not listed: [2] | [3] | [4] | [12]
inactive: all other assays above

C=CC(C)(O)CCC=C(C)CCC=C(C)C (stereo unspecified)
active: [6] 163 µM | [7] 164 µM | [8] 143 µM | [9] 181 µM | [13] 180 µM | [10] 100 µM | [11] 82.7 µM
inactive: [1] | [14] | [4] | [12]

O=C1OC2(c3cc(Br)c(O)c(Br)c3Oc3c2cc(Br)c(O)c3Br)c2c(Cl)c(Cl)c(Cl)c(Cl)c21
active: [10] 35.3 µM | [15] 4.1 µM | [16] 1.86 µM | [17] 4.58 µM | [18] 3.71 µM
not listed: [2] | [3] | [4] | [6]
inactive: all other assays above

CCCCCCCCCCCCOCCO
inactive: [1] | [14] | [4] | [6] | [13]
active: [7] 52.5 µM | [8] 56.6 µM | [9] 50.2 µM | [10] 54 µM | [11] 56.5 µM

Nc1ccc(F)c([N+](=O)[O-])c1
not listed: [4] | [5] | [14] | [15] | [16] | [17] | [18]
inactive: all other assays above

O=C(O)c1ccc([N+](=O)[O-])cc1
not listed: [14]
inactive: all other assays above
